The record followed here is PubChem BioAssay AID540332 (The Scripps Research Institute Molecular Screening Center, 2011).

In the assay the test system is Rolipram. The experiment in a line: selectivity profile across receptors and CYP450s – biochemical, Ricerca HitProfilingScreen, CYP450, set 2, selectivity assay for S1P4 agonist project, profiling panel (AID 540332). Conditions: at 30 µM; hits give high values.

Unmarked numbers belong to inactive results. The rule behind the calls is not given here.

For `COCCN=C1S/C(=C\c2cc(C)n(-c3ccc(F)cc3F)c2C)C(=O)N1C`, the inhibition (usually the change of the read-out against control, counted positive when it falls) is 15%.
